In PubChem BioAssay (Tox21):
“And” between values parts separate entries of the source, which are not always exact repeats. Identical values can stand only once. Results filed as inconclusive are left out. A call without a number means that no potency is given here. The source made the active and inactive calls. Unless noted, calls come from the whole dose curve.
Potency is the fitted concentration of half-maximal effect.

Assay: p53 small molecule agonists, cell-based qHTS assay with rat liver microsomes: qHTS cell viability counter screen (AID 1963580); note: nearly all actives have a fitted effect of over 45% in size
Conditions: p53RE-bla HCT-116 + rat microsomes, ATP viability, 16 h; series mostly up to 66 µM
Method in brief: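 p53RE-bla HCT-116 cells were exposed 16 h at 37 C to compounds with rat liver microsomes (0.5 mg/mL) and NADPH (0.5 mg/mL). Viability was measured in the same wells as ATP content by CellTiter-Glo luminescence.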
In the case of `CCC(C)OC(=O)c1ccc(O)cc1` (stereo not given), the Potency is reported as “inactive”.
With `O=c1n(CC2CO2)c(=O)n(CC2CO2)c(=O)n1CC1CO1` (stereo not given) the Potency was “inactive”.
With `COc1ccc2c(c1)c(CC(=O)O)c(C)n2C(=O)c1ccc(Cl)cc1` the Potency was “inactive”.
In the case of `Oc1c(Cl)cc(Cl)c(Cl)c1Cc1c(O)c(Cl)cc(Cl)c1Cl`, the Potency is reported as 18.2 µM (active) and 32.4 µM (active).
In the case of `NC(=O)c1ncn([C@@H]2O[C@H](CO)[C@@H](O)[C@H]2O)n1`, the Potency is reported as “inactive”.
With `CC(=O)OCC(=O)[C@@]12N=C(C)O[C@@H]1C[C@H]1[C@@H]3CCC4=CC(=O)C=C[C@]4(C)[C@H]3[C@@H](O)C[C@@]12C` the Potency was “inactive”.
With `CCCCC(CC)COC(=O)C(C#N)=C(c1ccccc1)c1ccccc1` (stereo not given) the Potency was “inactive”.
For `OC1CCCCC1`, the Potency was “inactive”.
In the case of `Cc1cc(=O)[nH]c(=S)[nH]1`, the Potency is reported as “inactive”.
In the case of `O=c1c(O)c(-c2ccc(O)cc2)oc2cc(O)cc(O)c12`, the Potency is reported as “inactive”.
In the case of `COCCOCCOC`, the Potency is reported as “inactive”.
With `C=C(C)C(=O)OCCCCCC` the Potency was “inactive”.
For `C=C(C)C1CC=C(C)C(OC(C)=O)C1` (stereo not given), the Potency was “inactive”.
In the case of `Nc1ncn([C@@H]2O[C@H](CO)[C@@H](O)[C@H]2O)c(=O)n1`, the Potency is reported as “inactive”.
For `C=C1C2CCC(C2)C1(C)C` (stereo not given), the Potency was “inactive”.
For `COCc1c(C(C)C)nc(C(C)C)c(/C=C/[C@@H](O)C[C@@H](O)CC(=O)O)c1-c1ccc(F)cc1`, the Potency was “inactive”.
For `CC(=O)Nc1ccc(C(=O)CCl)cc1`, the Potency was “inactive”.
In the case of `C=CC(C)(CCC=C(C)C)OC(C)=O` (stereo not given), the Potency is reported as “inactive”.
In the case of `C[C@]12C[C@H](O)[C@H]3[C@@H](CCC4=CC(=O)CC[C@@]43C)[C@@H]1CC[C@@H]2C(=O)CO`, the Potency is reported as “inactive”.
In the case of `CCCCCCCC(=O)OC`, the Potency is reported as “inactive”.
In the case of `O=C(Cl)c1c(Cl)c(Cl)c(C(=O)Cl)c(Cl)c1Cl`, the Potency is reported as “inactive”.
With `OC(Cn1cncn1)(Cn1cncn1)c1ccc(F)cc1F` the Potency was “inactive”.
In the case of `COC(=O)CCCCC(=O)OC`, the Potency is reported as “inactive”.
For `C[C@]12CC[C@@H]3c4ccc(O)cc4CC[C@H]3[C@@H]1CC[C@H]2O`, the Potency was “inactive”.
For `CCCN(CCC)C(=O)SCC`, the Potency was “inactive”.
For `C=C(C#N)C(=O)OCC`, the Potency was “inactive”.
In the case of `C[Si]1(C)O[Si](C)(C)O[Si](C)(C)O[Si](C)(C)O1`, the Potency is reported as “inactive”.
In the case of `CC(=O)Nc1nnc(S(N)(=O)=O)s1`, the Potency is reported as “inactive”.
For `O=[Se](O)O`, the Potency was “inactive”.
For `CCCCCCCCCCC(CO)CCCCCCCC` (stereo not given), the Potency was “inactive”.
In the case of `C#C[C@]1(O)CC[C@H]2[C@@H]3CCC4=Cc5oncc5C[C@]4(C)[C@H]3CC[C@@]21C`, the Potency is reported as “inactive”.
In the case of `COC(C)COC(C)COC(C)CO` (stereo not given), the Potency is reported as “inactive”.
With `Brc1ccc(Oc2ccc(Br)cc2)cc1` the Potency was “inactive”.
In the case of `O=C1CCCCCCCCCCCN1`, the Potency is reported as “inactive”.
In the case of `O=C(c1ccc(O)cc1)c1ccc(O)cc1O`, the Potency is reported as “inactive”.
For `CCCC(O)C(CC)CO` (stereo not given), the Potency was “inactive”.
In the case of `CC(=O)Oc1ccc(C(c2ccc(OC(C)=O)cc2)c2ccccn2)cc1`, the Potency is reported as “inactive”.
For `CC1COC(=O)O1` (stereo not given), the Potency was “inactive”.
With `CC(=O)O[C@]1(C(C)=O)CC[C@H]2[C@@H]3C=C(Cl)C4=CC(=O)CC[C@]4(C)[C@H]3CC[C@@]21C` the Potency was “inactive”.
In the case of `O=C(CC(C(=O)OC1CCCCC1)S(=O)(=O)O)OC1CCCCC1` (stereo not given), the Potency is reported as “inactive”.

Assay: p53 small molecule agonists, cell-based qHTS assay: qHTS cell viability counter screen (AID 1963581); note: nearly all actives have a fitted effect of over 45% in size
Conditions: p53RE-bla HCT-116 viability, ATP luminescence, 16 h; series mostly up to 66 µM
Method in brief: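 HCT-116 p53RE-bla cells, 4,000/well, plated 5 h before compound pin transfer; 16 h at 37 C; bla substrate 2 h RT; then CellTiter-Glo, 30 min RT, luminescence.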
For `CCC(C)OC(=O)c1ccc(O)cc1` (stereo not given), the Potency was “inactive”.
With `COc1ccc2c(c1)c(CC(=O)O)c(C)n2C(=O)c1ccc(Cl)cc1` the Potency was “inactive”.
In the case of `Oc1c(Cl)cc(Cl)c(Cl)c1Cc1c(O)c(Cl)cc(Cl)c1Cl`, the Potency is reported as 18.2 µM (active).
In the case of `NC(=O)c1ncn([C@@H]2O[C@H](CO)[C@@H](O)[C@H]2O)n1`, the Potency is reported as “inactive”.
For `Nc1ncn([C@@H]2O[C@H](CO)[C@@H](O)[C@H]2O)c(=O)n1`, the Potency was “inactive”.
In the case of `C=C1C2CCC(C2)C1(C)C` (stereo not given), the Potency is reported as “inactive”.
In the case of `COCc1c(C(C)C)nc(C(C)C)c(/C=C/[C@@H](O)C[C@@H](O)CC(=O)O)c1-c1ccc(F)cc1`, the Potency is reported as “inactive”.
For `CC(=O)Nc1ccc(C(=O)CCl)cc1`, the Potency was “inactive”.
With `OC(Cn1cncn1)(Cn1cncn1)c1ccc(F)cc1F` the Potency was “inactive”.
For `C[C@]12CC[C@@H]3c4ccc(O)cc4CC[C@H]3[C@@H]1CC[C@H]2O`, the Potency was “inactive”.
For `CC(=O)Nc1nnc(S(N)(=O)=O)s1`, the Potency was “inactive”.
In the case of `O=[Se](O)O`, the Potency is reported as “inactive”.
For `C#C[C@]1(O)CC[C@H]2[C@@H]3CCC4=Cc5oncc5C[C@]4(C)[C@H]3CC[C@@]21C`, the Potency was “inactive”.
In the case of `O=C(c1ccc(O)cc1)c1ccc(O)cc1O`, the Potency is reported as “inactive”.
With `CC(=O)Oc1ccc(C(c2ccc(OC(C)=O)cc2)c2ccccn2)cc1` the Potency was “inactive”.
In the case of `CC(=O)O[C@]1(C(C)=O)CC[C@H]2[C@@H]3C=C(Cl)C4=CC(=O)CC[C@]4(C)[C@H]3CC[C@@]21C`, the Potency is reported as “inactive”.

Assay: p53 small molecule agonists, cell-based qHTS assay (AID 1963582; active = well fitted activation curve with a large enough effect in the signal ratio in the repeat runs, not every such curve was filed as active; the % refers to the signal ratio)
Conditions: HCT-116 p53RE-bla reporter, beta-lactamase FRET ratio, 16 h; series mostly up to 66 µM
Method in brief: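 Reporter line: p53RE-bla. Pre-incubation 5 h, 37 C, 5% CO2; compound (DMSO, pin tool) 16 h, 37 C; B/G FRET substrate 2 h RT; fluorescence intensity read.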
For `O=c1n(CC2CO2)c(=O)n(CC2CO2)c(=O)n1CC1CO1` (stereo not given), the Potency was 18.1 µM (active) and 20.4 µM (active).
For `CC(=O)OCC(=O)[C@@]12N=C(C)O[C@@H]1C[C@H]1[C@@H]3CCC4=CC(=O)C=C[C@]4(C)[C@H]3[C@@H](O)C[C@@]12C`, the Potency was “inactive”.
With `CCCCC(CC)COC(=O)C(C#N)=C(c1ccccc1)c1ccccc1` (stereo not given) the Potency was “inactive”.
With `OC1CCCCC1` the Potency was “inactive”.
In the case of `Cc1cc(=O)[nH]c(=S)[nH]1`, the Potency is reported as “inactive”.
With `O=c1c(O)c(-c2ccc(O)cc2)oc2cc(O)cc(O)c12` the Potency was “inactive”.
For `COCCOCCOC`, the Potency was “inactive”.
With `C=C(C)C(=O)OCCCCCC` the Potency was “inactive”.
In the case of `C=C(C)C1CC=C(C)C(OC(C)=O)C1` (stereo not given), the Potency is reported as “inactive”.
In the case of `C=CC(C)(CCC=C(C)C)OC(C)=O` (stereo not given), the Potency is reported as “inactive”.
In the case of `C[C@]12C[C@H](O)[C@H]3[C@@H](CCC4=CC(=O)CC[C@@]43C)[C@@H]1CC[C@@H]2C(=O)CO`, the Potency is reported as “inactive”.
In the case of `CCCCCCCC(=O)OC`, the Potency is reported as “inactive”.
For `O=C(Cl)c1c(Cl)c(Cl)c(C(=O)Cl)c(Cl)c1Cl`, the Potency was “inactive”.
In the case of `COC(=O)CCCCC(=O)OC`, the Potency is reported as “inactive”.
For `CCCN(CCC)C(=O)SCC`, the Potency was “inactive”.
In the case of `C=C(C#N)C(=O)OCC`, the Potency is reported as “inactive”.
In the case of `C[Si]1(C)O[Si](C)(C)O[Si](C)(C)O[Si](C)(C)O1`, the Potency is reported as “inactive”.
With `CCCCCCCCCCC(CO)CCCCCCCC` (stereo not given) the Potency was “inactive”.
With `COC(C)COC(C)COC(C)CO` (stereo not given) the Potency was “inactive”.
For `Brc1ccc(Oc2ccc(Br)cc2)cc1`, the Potency was “inactive”.
For `O=C1CCCCCCCCCCCN1`, the Potency was “inactive”.
In the case of `CCCC(O)C(CC)CO` (stereo not given), the Potency is reported as “inactive”.
For `CC1COC(=O)O1` (stereo not given), the Potency was “inactive”.
With `O=C(CC(C(=O)OC1CCCCC1)S(=O)(=O)O)OC1CCCCC1` (stereo not given) the Potency was “inactive”.
